The values that follow come from PubChem BioAssay (EPA / NIEHS).

Inconclusive results are not listed. The source made the active and inactive calls. Rule for the calls, unless noted: active = hit-call score of the fitted dose curve at least 0.9, where 1 is the maximum; inactive = score below 0.9.

Usually AC50 stands for the concentration giving half of the maximal activity seen.

Assay [1] deals with Paired box protein Pax-6 (Homo sapiens) (UniProt P26367). Nature of the assay: ATG_Pax6_CIS: Attagene CIS-FACTORIAL HepG2 Assay for human Paired Box 6 (PAX6) (AID 2282956). The following applies: HepG2 CIS-FACTORIAL PAX6 reporter transcription, RNA readout; actives raise or lower the signal. The method, boiled down:
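DMSO-referenced bidirectional fits of reporter mRNA fluorescence; HepG2 with transient cis-promoter MRTUs, 24 h post-dose, RT-PCR plus capillary electrophoresis detection.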

Assay [2] is described as follows: ATG_PXRE_CIS: Attagene CIS-FACTORIAL HepG2 Assay for human Pregnane X Receptor Element (PXRE) (AID 2282957). The following applies: HepG2 Attagene CIS-FACTORIAL PXRE reporter, mRNA; actives raise or lower the signal. The method in brief: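 Bidirectional activity, baselined to DMSO, derived from reporter mRNA fluorescence (RT-PCR plus capillary electrophoresis) in HepG2 cells bearing cis-promoter reporter units, 24 h exposure.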

Assay [3] can be described thus: ATG_PPRE_CIS: Attagene CIS-FACTORIAL HepG2 Assay for human Peroxisome Proliferator-activated Response Element (PPRE) (AID 2282958). The following applies: HepG2 PPRE cis-element reporter, Attagene transcription factor profiling; actives raise or lower the signal. The method, boiled down: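 Read-out: fluorescent reporter mRNA fragments resolved by capillary electrophoresis after RT-PCR. HepG2 cells carried transiently transfected PPRE-driven cis reporter constructs and were dosed for 24 h; gain or loss of signal fitted relative to DMSO.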

Assay [4] can be described thus: ATG_RORE_CIS: Attagene CIS-FACTORIAL HepG2 Assay for human RAR-related Orphan Receptor Element (RORE) (AID 2282959). The note with it: HepG2 Attagene cis-factorial RORE reporter, mRNA; actives raise or lower the signal. The method in brief: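 Readout: fluorescent reporter mRNA by RT-PCR plus capillary electrophoresis, 24 h after dosing transfected HepG2 cells. Endogenous transcription factor activity on a cis promoter element is measured. Gain or loss of signal fitted against DMSO.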

Assay [5] in a line: ATG_Sox_CIS: Attagene CIS-FACTORIAL HepG2 Assay for human SRY-box transcription factor (SOX) (AID 2282960). The note with it: HepG2 Attagene cis-factorial SOX reporter, mRNA; actives raise or lower the signal. The method, boiled down:
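Read-out: fluorescent RT-PCR products of SOX1-linked reporter transcripts resolved by capillary electrophoresis, fitted bidirectionally against DMSO. Transiently transfected HepG2 cells, 24 h after chemical exposure, endogenous transcription factor activity.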

Assay [6] concerns the target Transcription factor Sp1 (Homo sapiens) (UniProt P08047). The assay is described as follows: ATG_Sp1_CIS: Attagene CIS-FACTORIAL HepG2 Assay for human Specificity Protein 1 (Sp1) (AID 2282961). The note with it: HepG2 Sp1 cis-reporter transcription, actives raise or lower the signal. The method in brief:
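Read-out: fluorescence of 6-FAM-labeled, HpaI-digested RT-PCR products separated by capillary electrophoresis. HepG2 cells carried transfected cis-element reporter units and were exposed to chemicals for 24 h; gain or loss of signal fitted relative to DMSO.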

Assay [7] can be described thus: ATG_SREBP_CIS: Attagene CIS-FACTORIAL HepG2 Assay for human Sterol Regulatory Element Binding (SREBP) (AID 2282962). The note with it: HepG2 Attagene cis-factorial SREBP reporter, mRNA; actives raise or lower the signal. The method in brief: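 In this cis-format assay, HepG2 liver cells express reporters controlled by promoter elements responsive to native transcription factors. Exposure lasts 24 h; reporter mRNA fluorescence from capillary electrophoresis gives the signal, fitted bidirectionally against DMSO.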

The target of assay [8] is Signal transducer and activator of transcription 3 (Homo sapiens) (UniProt P40763). Nature of the assay: ATG_STAT3_CIS: Attagene CIS-FACTORIAL HepG2 Assay for human Signal Transducer and Activator of Transcription 3 (STAT3) (AID 2282963). The following applies: HepG2, Attagene cis-factorial STAT3 reporter transcription; actives raise or lower the signal. The method, boiled down: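 HepG2, MRTU-transfected, 24 h dosing. RNA → RT → PCR → FAM label → HpaI → CE. Bidirectional fit vs DMSO.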

Assay [9] in a line: ATG_TA_CIS: Attagene CIS-FACTORIAL HepG2 Assay for human TA Basal Promoter (AID 2282964). The note with it: HepG2 Attagene CIS-factorial TA basal promoter reporter; actives raise or lower the signal. The method, boiled down:
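HepG2 cells transiently transfected with multiplexed cis-promoter reporter units, dosed 24 h. Reporter mRNA measured by RT-PCR, 6-FAM labelling, HpaI digestion and capillary electrophoresis; bidirectional fit versus DMSO baseline, serving as background control.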

A short description of assay [10]: ATG_TCF_b_cat_CIS: Attagene CIS-FACTORIAL HepG2 Assay for human T-Cell-Factor with beta-catenin (TCF/b-cat) (AID 2282965). The following applies: HepG2 TCF/beta-catenin cis-reporter transcription, actives raise or lower the signal. The method in brief: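 HepG2 cells transiently transfected with multiple cis-promoter-regulated reporter transcription units, so endogenous transcription factor activity is measured. Reporter mRNA read 24 hours after dosing by RT-PCR, fluorescent labelling and capillary electrophoresis; bidirectional fitting against DMSO.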

Assay [11] is described as follows: ATG_TAL_CIS: Attagene CIS-FACTORIAL HepG2 Assay for human TAL Basal Promoter (AID 2282966).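 Note: background control endpoint measuring basal TAL promoter reporter mRNA not a specific factor.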 The note with it: HepG2 Attagene cis-factorial TAL promoter reporter; actives raise or lower the signal. The method, boiled down: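 Human hepatoma HepG2 cells, transfected with promoter-regulated reporter units, were treated 24 h. Reporter transcript levels, measured through RT-PCR and capillary electrophoresis, were fitted for gain or loss relative to DMSO.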

For assay [12], the target named is Nuclear receptor subfamily 1 group I member 3 (Homo sapiens) (UniProt Q14994). Nature of the assay: ATG_CAR_TRANS: Attagene TRANS-FACTORIAL HepG2 Assay for human Constitutive Androstane Receptor (CAR) (AID 2282969; active = hit-call score of the fitted dose curve at least 0.9, where 1 is the maximum;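 note: activators raise reporter mRNA above DMSO so AC50 marks induction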). The note with it: HepG2 Attagene TRANS-FACTORIAL CAR reporter. The method in brief: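 Steps: transient transfection of HepG2 with multiple GAL4-UAS reporter units; 24 h compound incubation; RNA isolation, RT-PCR, 6-FAM primer extension, HpaI digest; capillary electrophoresis. Gain-of-signal relative to DMSO negative control.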

The target of assay [13] is Estrogen receptor (Homo sapiens) (UniProt P03372). The assay is described as follows: ATG_ERa_TRANS: Attagene TRANS-FACTORIAL HepG2 Assay for human Estrogen Receptor alpha (ERa) (AID 2282970; active = hit-call score of the fitted dose curve at least 0.9, where 1 is the maximum). The following applies: HepG2 Attagene TRANS ERa GAL4 reporter, mRNA. The method in brief: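 Signal derives from fluorescence of labelled reporter PCR fragments separated by capillary electrophoresis. HepG2 cells transiently carrying multiple GAL4-UAS reporter units were treated 24 hours, and induction above DMSO baseline was fitted as activity.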

The target in assay [14] is Steroid hormone receptor ERR1 (Homo sapiens) (UniProt P11474). Nature of the assay: ATG_ERRa_TRANS: Attagene TRANS-FACTORIAL HepG2 Assay for human Estrogen-Related Receptor alpha (ERRa) (AID 2282971; active = hit-call score of the fitted dose curve at least 0.9, where 1 is the maximum). The note with it: HepG2 Attagene TRANS reporter, ERRa transactivation. The method, boiled down: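 Signal gain relative to DMSO for an ERRa-Gal4 chimeric receptor, read as reporter mRNA by RT-PCR/capillary electrophoresis. Human HepG2 liver cells, transient multiplex reporter transfection, 24 h chemical exposure.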

The target of assay [15] is X-box-binding protein 1 (Homo sapiens) (UniProt P17861). The assay is described as follows: ATG_Xbp1_CIS: Attagene CIS-FACTORIAL HepG2 Assay for human X-box Binding Protein 1 (XBP1) (AID 2282972). The following applies: HepG2 XBP1 cis-element reporter, Attagene multiplex; actives raise or lower the signal. The method in brief: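 Changes in reporter transcript abundance, read by RT-PCR and capillary electrophoresis, reflect endogenous transcription factor activity. Transfected HepG2 cells received compound for 24 hours; DMSO defined baseline for bidirectional analysis.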

Assay [16] is described as follows: ATG_TGFb_CIS: Attagene CIS-FACTORIAL HepG2 Assay for human Transforming Growth Factor (TGF) (AID 2282967). The following applies: HepG2 Attagene CIS TGFb reporter, mRNA transcription; actives raise or lower the signal. The method, boiled down: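 HepG2 cells transiently transfected with cis-promoter-driven multiplexed reporter units; 24 h compound exposure. Reporter mRNA measured by RT-PCR, 6-FAM labeling, HpaI digestion and capillary electrophoresis; bidirectional fit versus DMSO baseline.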

Assay [17] in a line: ATG_VDRE_CIS: Attagene CIS-FACTORIAL HepG2 Assay for human Vitamin D Receptor Element (VDRE) (AID 2282968). The following applies: HepG2 VDRE cis-reporter transcription, actives raise or lower the signal. The method in brief:
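Steps: transfect HepG2 with multiple reporter transcription units; dose chemicals 24 h; isolate RNA; RT-PCR; label with 6-FAM primer extension; HpaI digest; capillary electrophoresis. Curves fitted both directions against DMSO.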

In assay [18] the target is Estrogen-related receptor gamma (Homo sapiens) (UniProt P62508). Nature of the assay: ATG_ERRg_TRANS: Attagene TRANS-FACTORIAL HepG2 Assay for human Estrogen-Related Receptor gamma (ERRg) (AID 2282977; active = hit-call score of the fitted dose curve at least 0.9, where 1 is the maximum;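 note: hits increase reporter signal over DMSO so potencies reflect activators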). The following applies: HepG2 Attagene TRANS reporter, ERRg transactivation. The method in brief: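 Exogenous NR-Gal4 chimera activity measured as reporter transcript induction after 24 h in transiently transfected HepG2 cells. RNA reverse-transcribed, PCR-amplified, 6-FAM-labelled and resolved by capillary electrophoresis; increase over DMSO baseline.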

A short description of assay [19]: ATG_M_19_TRANS: Attagene TRANS-FACTORIAL HepG2 Assay for M19 Transcription Factor (Internal Marker) (AID 2282974; active = hit-call score of the fitted dose curve at least 0.9, where 1 is the maximum). The note with it: HepG2 Attagene TRANS-FACTORIAL M19 internal marker reporter. The method, boiled down: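 24 h chemical exposure of transiently transfected HepG2 (MRTU library). RNA → oligo(dT) RT → PCR → 6-FAM labelling → HpaI cut → CE fluorescence. Positive-direction fit vs DMSO baseline; background internal-marker readout.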

Sequence of Paired box protein Pax-6 (Homo sapiens) (P26367 whole entry, looked up): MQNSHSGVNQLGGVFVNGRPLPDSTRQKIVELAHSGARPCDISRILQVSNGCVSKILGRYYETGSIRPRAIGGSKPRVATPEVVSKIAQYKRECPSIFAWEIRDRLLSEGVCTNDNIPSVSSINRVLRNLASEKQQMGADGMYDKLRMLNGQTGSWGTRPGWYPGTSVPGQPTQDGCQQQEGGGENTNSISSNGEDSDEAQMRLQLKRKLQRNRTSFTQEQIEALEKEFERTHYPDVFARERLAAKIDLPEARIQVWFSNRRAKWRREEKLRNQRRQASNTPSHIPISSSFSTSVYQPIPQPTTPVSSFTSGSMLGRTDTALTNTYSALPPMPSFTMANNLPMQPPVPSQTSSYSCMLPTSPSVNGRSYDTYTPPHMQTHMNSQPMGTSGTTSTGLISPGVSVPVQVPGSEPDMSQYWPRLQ
Sequence of Signal transducer and activator of transcription 3 (Homo sapiens) (P40763 whole entry, looked up): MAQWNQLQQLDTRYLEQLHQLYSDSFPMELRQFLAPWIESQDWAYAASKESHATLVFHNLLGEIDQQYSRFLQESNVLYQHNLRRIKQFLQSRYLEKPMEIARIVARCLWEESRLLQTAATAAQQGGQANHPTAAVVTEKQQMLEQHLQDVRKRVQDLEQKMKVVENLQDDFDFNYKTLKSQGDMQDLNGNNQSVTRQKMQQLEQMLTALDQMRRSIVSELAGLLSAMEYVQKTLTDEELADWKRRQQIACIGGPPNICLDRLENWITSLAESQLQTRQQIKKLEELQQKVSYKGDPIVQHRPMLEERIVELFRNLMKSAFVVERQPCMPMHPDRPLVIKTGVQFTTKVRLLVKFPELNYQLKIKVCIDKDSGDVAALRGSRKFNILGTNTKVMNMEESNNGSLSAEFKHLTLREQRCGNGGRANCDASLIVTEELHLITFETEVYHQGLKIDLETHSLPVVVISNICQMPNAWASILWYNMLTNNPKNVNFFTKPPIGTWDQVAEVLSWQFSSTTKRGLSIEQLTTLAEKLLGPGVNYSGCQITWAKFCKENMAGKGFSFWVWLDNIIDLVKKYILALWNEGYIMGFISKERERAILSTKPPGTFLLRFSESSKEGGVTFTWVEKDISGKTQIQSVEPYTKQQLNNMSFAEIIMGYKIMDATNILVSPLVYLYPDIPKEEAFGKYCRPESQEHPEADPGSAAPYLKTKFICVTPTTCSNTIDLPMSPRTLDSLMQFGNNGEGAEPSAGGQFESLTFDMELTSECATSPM
Sequence of Estrogen receptor (Homo sapiens) (P03372 whole entry, looked up, the tested form may be a part): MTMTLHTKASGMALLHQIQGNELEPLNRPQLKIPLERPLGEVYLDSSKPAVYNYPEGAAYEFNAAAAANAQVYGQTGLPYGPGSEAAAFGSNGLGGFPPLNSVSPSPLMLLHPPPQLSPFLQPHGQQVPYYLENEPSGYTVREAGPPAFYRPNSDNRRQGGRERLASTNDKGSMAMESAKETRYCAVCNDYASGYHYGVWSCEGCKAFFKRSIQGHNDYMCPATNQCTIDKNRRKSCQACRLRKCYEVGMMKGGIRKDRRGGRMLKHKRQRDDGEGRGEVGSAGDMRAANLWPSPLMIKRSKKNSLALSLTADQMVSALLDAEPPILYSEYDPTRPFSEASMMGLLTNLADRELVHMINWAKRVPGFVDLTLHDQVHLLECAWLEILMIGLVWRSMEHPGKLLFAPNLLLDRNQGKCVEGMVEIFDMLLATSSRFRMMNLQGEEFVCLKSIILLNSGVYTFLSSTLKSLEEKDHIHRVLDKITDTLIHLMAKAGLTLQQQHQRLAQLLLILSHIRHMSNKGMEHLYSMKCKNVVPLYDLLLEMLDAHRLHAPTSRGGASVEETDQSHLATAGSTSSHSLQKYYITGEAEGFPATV
Sequence of X-box-binding protein 1 (Homo sapiens) (P17861 whole entry, looked up): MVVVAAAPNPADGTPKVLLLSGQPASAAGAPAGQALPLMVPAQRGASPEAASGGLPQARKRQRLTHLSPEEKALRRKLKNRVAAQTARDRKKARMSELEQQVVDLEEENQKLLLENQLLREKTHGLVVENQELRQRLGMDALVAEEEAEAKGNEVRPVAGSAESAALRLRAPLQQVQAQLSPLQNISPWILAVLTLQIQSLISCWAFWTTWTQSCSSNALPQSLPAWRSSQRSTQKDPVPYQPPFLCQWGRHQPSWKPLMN
Sequence of Transcription factor Sp1 (Homo sapiens) (P08047 whole entry, looked up): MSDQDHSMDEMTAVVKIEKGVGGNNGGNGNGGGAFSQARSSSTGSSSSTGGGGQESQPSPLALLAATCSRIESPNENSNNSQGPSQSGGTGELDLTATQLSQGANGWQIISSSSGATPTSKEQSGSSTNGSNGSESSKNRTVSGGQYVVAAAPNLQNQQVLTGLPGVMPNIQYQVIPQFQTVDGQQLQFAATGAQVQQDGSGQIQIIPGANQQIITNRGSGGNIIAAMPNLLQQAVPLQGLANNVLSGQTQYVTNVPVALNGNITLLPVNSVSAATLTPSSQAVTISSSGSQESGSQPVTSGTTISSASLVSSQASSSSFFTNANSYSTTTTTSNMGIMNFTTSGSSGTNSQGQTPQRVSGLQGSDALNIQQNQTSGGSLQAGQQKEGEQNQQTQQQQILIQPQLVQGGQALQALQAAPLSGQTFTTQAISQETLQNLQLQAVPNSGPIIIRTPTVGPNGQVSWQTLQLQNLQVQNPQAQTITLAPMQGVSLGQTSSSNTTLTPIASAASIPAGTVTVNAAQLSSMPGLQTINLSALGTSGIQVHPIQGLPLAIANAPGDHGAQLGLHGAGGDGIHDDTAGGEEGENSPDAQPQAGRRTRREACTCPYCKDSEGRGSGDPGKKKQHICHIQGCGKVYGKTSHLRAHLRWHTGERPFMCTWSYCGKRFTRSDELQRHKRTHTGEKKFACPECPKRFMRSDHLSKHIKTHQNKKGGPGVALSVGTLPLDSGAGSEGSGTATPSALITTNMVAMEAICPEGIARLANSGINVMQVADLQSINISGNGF
Sequence of Estrogen-related receptor gamma (Homo sapiens) (P62508 whole entry, looked up, the tested form may be a part): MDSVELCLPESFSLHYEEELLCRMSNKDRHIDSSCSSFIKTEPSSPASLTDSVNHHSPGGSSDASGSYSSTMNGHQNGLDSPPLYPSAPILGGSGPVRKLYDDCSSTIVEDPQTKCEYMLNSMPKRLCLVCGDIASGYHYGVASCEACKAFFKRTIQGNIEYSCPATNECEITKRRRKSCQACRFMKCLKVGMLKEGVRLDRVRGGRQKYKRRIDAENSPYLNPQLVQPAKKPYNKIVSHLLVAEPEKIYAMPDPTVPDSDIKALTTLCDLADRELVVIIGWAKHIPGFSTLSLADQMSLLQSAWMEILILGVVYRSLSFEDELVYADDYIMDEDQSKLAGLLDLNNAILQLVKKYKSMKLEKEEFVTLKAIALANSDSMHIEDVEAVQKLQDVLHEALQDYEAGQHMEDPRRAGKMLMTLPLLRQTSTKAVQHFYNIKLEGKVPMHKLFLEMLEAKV
Sequence of Nuclear receptor subfamily 1 group I member 3 (Homo sapiens) (Q14994 whole entry, looked up, the tested form may be a part): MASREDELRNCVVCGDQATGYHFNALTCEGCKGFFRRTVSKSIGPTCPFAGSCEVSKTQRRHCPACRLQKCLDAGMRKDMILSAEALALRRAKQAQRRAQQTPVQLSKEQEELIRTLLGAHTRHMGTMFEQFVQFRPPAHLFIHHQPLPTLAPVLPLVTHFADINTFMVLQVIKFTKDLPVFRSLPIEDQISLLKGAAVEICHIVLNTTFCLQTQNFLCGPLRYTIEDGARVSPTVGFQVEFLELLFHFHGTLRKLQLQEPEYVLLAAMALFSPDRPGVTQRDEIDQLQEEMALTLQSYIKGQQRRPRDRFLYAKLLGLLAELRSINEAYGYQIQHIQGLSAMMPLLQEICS
Sequence of Steroid hormone receptor ERR1 (Homo sapiens) (P11474 whole entry, looked up, the tested form may be a part): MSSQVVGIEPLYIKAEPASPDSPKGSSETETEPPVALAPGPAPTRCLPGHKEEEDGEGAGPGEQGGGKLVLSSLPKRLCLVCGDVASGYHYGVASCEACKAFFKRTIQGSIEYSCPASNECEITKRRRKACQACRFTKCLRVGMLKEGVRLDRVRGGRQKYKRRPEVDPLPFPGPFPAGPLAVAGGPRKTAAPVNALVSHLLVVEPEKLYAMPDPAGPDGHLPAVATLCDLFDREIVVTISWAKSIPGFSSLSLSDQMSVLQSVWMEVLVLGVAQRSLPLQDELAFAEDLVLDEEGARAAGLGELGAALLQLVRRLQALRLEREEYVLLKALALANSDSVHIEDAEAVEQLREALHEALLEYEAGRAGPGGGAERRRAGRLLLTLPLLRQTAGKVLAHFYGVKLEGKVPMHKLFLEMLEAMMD

As for `O=C1CCCCCCCCCCCCCCCO1`, the outcome in assay [1], in [2], in [3], in assay [4], in assay [5] and in assay [6] was inactive. Moreover, the call in assay [8], in assay [9], in assay [10], in [11], in assay [12] and in assay [13] was inactive. The molecule was called inactive in assay [14] and in assay [15]. Further, the AC50 in assay [7] is 100 µM (active).
Turning to `c1ccc(CCCc2ccncc2)cc1`, the result in [1], in [3], in assay [4], in [5], in assay [6] and in [7] was inactive. Further, the molecule was classed as inactive in assay [8], in assay [9], in assay [10], in [11], in assay [13] and in [15]. Further, the AC50 in assay [2] was 27 µM (active).
With `O=c1[nH]c(=O)c2[nH]c(=O)[nH]c2[nH]1`, the molecule was classed as inactive in assay [1], in [2], in assay [3], in assay [4], in assay [5] and in assay [6]. In addition, the call in assay [7], in assay [8], in [9], in assay [10], in [11] and in assay [16] was inactive. Moreover, the molecule was classed as inactive in assay [13] and in assay [15].
`c1ccc(-c2ccccn2)nc1`: the call in [1], in [2], in assay [3], in assay [4], in assay [5] and in assay [6] was inactive. In addition, the outcome in assay [7], in assay [8], in assay [9], in [10], in [11] and in assay [17] was inactive. Besides, the result in assay [13], in assay [15] and in [18] was inactive.
Regarding `Nc1ncn([C@@H]2O[C@H](CO)[C@@H](O)[C@H]2O)c(=O)n1`, the molecule was classed as inactive in assay [1], in assay [2], in assay [3], in assay [4], in [5] and in assay [6]. The outcome in assay [7], in assay [8], in [9], in [11], in [16] and in assay [12] was inactive. Besides, the molecule was classed as inactive in assay [13], in assay [15], in assay [19] and in assay [18]. Besides, the AC50 in assay [10] is 0.975 µM (active).
